ATG4B inhibitor: blocks human ATG4B protease cleavage of LC3 substrate; ATG4B cleavage of LC3-PLA2, NBD-HPC fluorescence, 1 h; inhibition, % at 8.33 µM; 340,000 compounds, 0.51% hits; in the data active = inhibition above about 40%
DAGLB inhibitor: blocks human DAGLB lipase activity. Q8NCG7. HEK293T DAGLB membrane lysate, EnzChek fluorogenic substrate. inhibition, % at 5.17 µM. 340,000 compounds, 0.059% hits. AID 504411; in the data active = inhibition above about 34%
Target sequence (Q8NCG7 whole entry, looked up): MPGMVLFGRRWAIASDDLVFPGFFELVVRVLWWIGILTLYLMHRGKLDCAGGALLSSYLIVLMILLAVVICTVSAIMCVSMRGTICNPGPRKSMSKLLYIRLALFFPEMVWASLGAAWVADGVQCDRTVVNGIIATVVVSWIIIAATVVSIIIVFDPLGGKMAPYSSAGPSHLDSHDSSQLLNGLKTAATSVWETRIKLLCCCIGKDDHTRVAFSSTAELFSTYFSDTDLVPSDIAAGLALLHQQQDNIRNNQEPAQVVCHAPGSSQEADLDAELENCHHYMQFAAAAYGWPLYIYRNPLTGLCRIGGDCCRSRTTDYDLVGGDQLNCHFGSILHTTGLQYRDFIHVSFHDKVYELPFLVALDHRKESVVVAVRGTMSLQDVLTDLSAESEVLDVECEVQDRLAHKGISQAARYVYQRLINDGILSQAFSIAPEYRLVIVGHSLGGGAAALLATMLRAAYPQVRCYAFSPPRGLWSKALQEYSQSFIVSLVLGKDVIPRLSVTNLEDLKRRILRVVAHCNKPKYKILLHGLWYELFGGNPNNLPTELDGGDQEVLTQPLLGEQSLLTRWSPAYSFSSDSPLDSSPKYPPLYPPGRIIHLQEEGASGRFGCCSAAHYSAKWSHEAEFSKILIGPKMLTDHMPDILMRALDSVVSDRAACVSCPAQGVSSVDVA
PAFAH1B2 FP inh: blocks human PAF acetylhydrolase 1b catalytic subunit 2. 340,000 compounds, 1.2% hits. inhibition, % at 3.39 µM. recombinant PAFAH1B2, FP-rhodamine activity probe, fluorescence polarization. P68402. AID 492953;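 active = inhibition above the mean of all tested compounds plus 3 SD, cut at about 24% in these data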
pPAFAH inh: pPAFAH (human) enzyme inhibition. inhibition, % at 3.39 µM. Q13093. 330,000 compounds, 1.5% hits. recombinant pPAFAH, FP-rhodamine probe fluorescence polarization;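 active = inhibition above the mean inhibition across the screen plus 3 SD, cut at about 25% in these data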;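 also: inhibitors block binding of the rhodamine activity-based probe so polarization drops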
PAFAH2 FP inh: inhibitors of human PAFAH2. Q99487. inhibition, % at 3.39 µM. 340,000 compounds, 0.99% hits. recombinant PAFAH2, FP-rhodamine activity probe, fluorescence polarization. AID 492956;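 active = inhibition above the mean over all tested compounds plus 3 SD, cut at about 30% in these data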;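 also: inhibitors block probe labeling of enzyme so polarization drops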
PAFAH1B3 inh: PAFAH1B3 (human) inhibition; Q15102; recombinant PAFAH1B3, FP-rhodamine probe, fluorescence polarization; inhibition, % at 3.39 µM; 340,000 compounds, 0.28% hits; AID 492972;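 active = inhibition above the screen-wide average of all tested compounds plus 3 SD, cut at about 25% in these data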
PAFAH2 FP conf: confirmation of human PAFAH2 inhibitors. shares compounds with PAFAH2 FP inh. recombinant PAFAH2, FP-rhodamine activity probe, fluorescence polarization. inhibition, % at 3.39 µM. 2,300 compounds, 65% hits. AID 493030;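 active = mean inhibition over three repeats above a set limit taken from the earlier primary screen, cut at about 30% in these data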;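 also: inhibitor blocks binding of rhodamine activity probe so polarization falls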
Each line names hits and unclear results; the compound was inactive in the other large screens (follow-up assays come after a bar, where shown). Rows were chosen to be rich in hits. Some 3% of all compounds tested hit in one or more screens of this group.

COc1cc(NC(=O)COc2ccc(Cl)cc2)ccc1-c1cc2ccccc2oc1=O	none
Cc1cccc(NC(=O)COC(=O)c2cc(C)oc2C)c1	PAFAH2 FP inh 74.7 | PAFAH2 FP conf 78.8
NS(=O)(=O)c1cccc(C(=O)NC2CCSc3ccccc32)c1 (stereo not drawn)	none
COc1ccc(NC(=O)C2CCC(CNS(=O)(=O)c3cccs3)CC2)cc1 (stereo not drawn)	none
O=C(CS(=O)(=O)Cc1ccccc1)Nc1ccc(Cl)cn1	PAFAH2 FP inh 61.1 | PAFAH2 FP conf 40.0
O=C(COC(=O)c1c(F)cccc1Cl)NCC1CCCCC1	PAFAH2 FP inh 60.2 | PAFAH2 FP conf 43.3
Nc1cc(C(=O)OCC(=O)Nc2cccc(S(=O)(=O)N3CCOCC3)c2)ccc1Cl	PAFAH2 FP inh 64.8 | PAFAH2 FP conf 57.6
CC(Oc1ccccc1)C(=O)N=C1SC2CS(=O)(=O)CC2N1c1ccc(F)cc1 (stereo not drawn)	none
O=C(O)CCN1C(=O)/C(=C\c2ccc(OCc3ccccc3)c(OCc3ccccc3)c2)SC1=S	none
O=C1c2nc3ccccn3c2C(=O)N1Cc1ccccc1	PAFAH2 FP inh 38.3 | PAFAH2 FP conf inactive
COc1cc(C(=O)OCC(=O)Nc2cccc(S(=O)(=O)N3CCOCC3)c2)ccc1OCC(C)C	PAFAH2 FP inh 46.4 | PAFAH2 FP conf 43.7
CCOC(=O)c1c(C)n(-c2ccc(C)cc2)c2c(C(C(C)=O)C(=O)O)c(Br)c(O)c(O)c12 (stereo not drawn)	PAFAH2 FP inh 81.0 | PAFAH2 FP conf 75.5
O=C(/C=C/c1ccccc1)OCN1C(=O)c2ccccc2C1=O	PAFAH2 FP inh 32.9 | PAFAH2 FP conf inactive
CCOC(=O)c1c(-c2ccc(OC)cc2)oc2ccc(OCC(N)=O)cc12	none
CC(=O)OCCN1C(=O)c2ccc(-c3nc4ccccc4c(=O)o3)cc2C1=O	PAFAH2 FP inh 53.4 | PAFAH2 FP conf 45.8
CN(CC1CCCN(CCc2ccccc2F)C1)C(=O)c1cc2ccccc2o1 (stereo not drawn)	none (no result: ATG4B inhibitor, PAFAH1B2 FP inh, pPAFAH inh, PAFAH2 FP inh, PAFAH1B3 inh)
CCCC(=O)Nc1ccc(C(=O)n2ccc(C)n2)cc1	PAFAH2 FP inh 48.9 | PAFAH2 FP conf 40.7
C[C@@H]1CN([C@@H](C)CO)S(=O)(=O)c2ccc(Br)cc2O[C@@H]1CN(C)S(=O)(=O)c1cn(C)cn1	none (no result: ATG4B inhibitor, PAFAH1B2 FP inh, pPAFAH inh, PAFAH2 FP inh, PAFAH1B3 inh)
O=C(CC1C(=O)NCCN1Cc1ccccc1C(F)(F)F)NCCn1cccn1 (stereo not drawn)	none
COc1ccc(S(=O)(=O)N2CCOCC2)cc1NC(=O)CN1CCCc2ccccc21	PAFAH2 FP inh 66 | PAFAH2 FP conf 56
C/C(=N\NC(=O)c1ccccn1)C12CC3CC(CC(C3)C1)C2	PAFAH2 FP inh 37.7 | PAFAH2 FP conf inactive
COc1cccc(C(=O)O/N=C(\N)Cc2ccc(Cl)cc2)c1	PAFAH2 FP inh 69.2 | PAFAH2 FP conf 55.9
N#CCC(=O)Nc1ccc(C(=O)OCC(=O)C23CC4CC(CC(C4)C2)C3)cc1	PAFAH2 FP inh 63.2 | PAFAH2 FP conf 61.7
O=C(CS(=O)(=O)Cc1ccccc1)Nc1ccccn1	PAFAH2 FP inh 35.5 | PAFAH2 FP conf inactive
CCN(c1ccccc1)S(=O)(=O)c1ccc(Cl)c(NC(=O)COC(=O)C2CC2C)c1 (stereo not drawn)	PAFAH2 FP inh 79.0 | PAFAH2 FP conf 75.9
O=C(COC(=O)c1ccc([N+](=O)[O-])o1)NCc1ccc(F)cc1	none
CC(C)c1ccc(NC(=O)COC(=O)CC2CCCC2)cc1	PAFAH2 FP inh 53.5 | PAFAH2 FP conf inactive
COc1ccc(C(=O)OCN2C(=O)c3ccccc3C2=O)cc1	PAFAH2 FP inh 36.8 | PAFAH2 FP conf inactive
Oc1ccc(/C=N/N=C/c2ccc(O)c(O)c2)cc1O	PAFAH2 FP inh 54.0 | PAFAH2 FP conf inactive
CCN(CC)c1ccc(/C=N/n2c(-c3ccccc3Br)n[nH]c2=S)cc1	PAFAH2 FP inh 30.7 | PAFAH2 FP conf inactive
C=CCN([C@H](C(=O)OC)C(C)C)S(=O)(=O)CCNCc1ccccc1	none (no result: pPAFAH inh)
COC(C/C=C/[C@@H](O)[C@H](C)OCc1ccccc1)OC	none
Cc1ccc(C(=O)OCC(=O)NCc2ccco2)cc1	PAFAH2 FP inh 45.4 | PAFAH2 FP conf 37.2
COc1ccc(CCN2CC(C(=O)NCCN3CCCC3=O)CCC2=O)cc1 (stereo not drawn)	none
O=C(COC(=O)c1ccccc1)Nc1cc(S(=O)(=O)N2CCCCCC2)ccc1Cl	PAFAH2 FP inh 30.2 | PAFAH2 FP conf inactive
O=C(COC(=O)c1cccc(OC(F)F)c1)NC1CCCC1	PAFAH2 FP inh 52.4 | PAFAH2 FP conf 40.0
CCOC(=O)C1=C(C)NC(C)=C(C(=O)OCC)C1C(=O)OCC(=O)NCc1ccco1	none
CCC(C(=O)Nc1cc(Cl)c(OC)cc1OC)c1ccccc1 (stereo not drawn)	none
O=C1c2nccnc2C(=O)N1Cc1ccccc1	none (no result: pPAFAH inh)
COc1ccc(S(=O)(=O)N2CCOCC2)cc1NC(=O)Cc1c(Cl)cccc1Cl	PAFAH2 FP inh 49 | PAFAH2 FP conf 45
CC(C)Nc1nnc(SCC(=O)Nc2sccc2C#N)s1	none
Cc1ccc(N2CC(C(=O)Nc3c4c(nn3C(C)(C)C)CS(=O)(=O)C4)CC2=O)cc1C (stereo not drawn)	PAFAH2 FP inh 158.2 | PAFAH2 FP conf inactive
COCCN(C(=S)Nc1c(C)cccc1C)C(C)c1cccs1 (stereo not drawn)	PAFAH2 FP inh 51.2 | PAFAH2 FP conf 39.0
O=C(O)CC/C(=C\c1cc([N+](=O)[O-])ccc1Cl)c1nc2ccccc2s1	none
Cc1ccc(S(=O)(=O)N2CCC(C(=O)N3CCCC3C(=O)N[C@@H](CC(C)C)C(=O)NCC(N)=O)CC2)cc1 (stereo partly drawn)	none
O=C(NCc1ccccc1Cl)c1cc2c(s1)CS(=O)(=O)C2	none
O=C(c1ccc(S(=O)(=O)Nc2ccccc2F)cc1)N1CCCC1	none (no result: pPAFAH inh)
O=C(COC(=O)C1CCCC1)NCc1ccc(Cl)cc1	none
C[C@H](NC(=O)C1CC(=O)N(c2ccc(F)cc2)C1)C(=O)N1CCCCC1 (stereo partly drawn)	PAFAH2 FP inh 30 | PAFAH2 FP conf inactive
CCOc1c(Br)cc(C(N)=O)cc1OC	none
Cc1nn(CC(=O)NC(=O)NC2CCCCC2C)c(=O)c(C#N)c1C (stereo not drawn)	none
CCN(C(=O)c1ccc2c(c1)OCO2)C12CC3CC(CC(C3)C1)C2	PAFAH2 FP inh 40 | PAFAH2 FP conf 35
O=C(COC(=O)/C=C/c1ccco1)NCCc1ccccc1	PAFAH2 FP inh 32.5 | PAFAH2 FP conf inactive
CC(C)Cc1csc(NC(=O)c2ccc(F)cc2)c1C(=O)O	PAFAH2 FP inh 36.6 | PAFAH2 FP conf inactive
Cc1csc(Sc2ccc(C(=O)OCC(=O)Nc3ccc(F)cc3[N+](=O)[O-])cc2[N+](=O)[O-])n1	PAFAH2 FP inh 33.5 | PAFAH2 FP conf inactive
O=C1CCC/C=C\C[C@@H](CC(=O)N(CCO)Cc2ccccc2)C(=O)N[C@H](c2ccccc2)CO1	PAFAH2 FP inh 66.2 | PAFAH2 FP conf 56.3

Screens as filed in PubChem.
